# Measurements published in the supplement of paper PMC10646978.
# ± gives the standard deviation.
# Assays:
# Conditions in all cases: modulator concentration 10 µM
# [1] = system: RAW-Dual (murine macrophage reporter line); assay: NF-kB reporter (SEAP) activity fold change vs agonist alone; higher = enhanced NF-kB activity
# How it was run: (§1)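 Compound reached 10 μM final in each well by pin transfer, onto RAW-Dual murine macrophage reporter cells seeded at 50 000 per well in 384-well plates. After 1 hour at 37 °C, the cells were stimulated overnight with a PRR agonist. SEAP in the supernatant was read with QUANTI-Blue at 620 nm absorbance for NF-κB, and Lucia luciferase was read with QUANTI-Luc luminescence for IRF. Each signal was turned into fold change against the mean agonist-only control on the same plate, and two replicate plates were averaged with propagated errors.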
# [2] = system: RAW-Dual (murine macrophage reporter line); assay: IRF reporter (Lucia luciferase) activity fold change vs agonist alone; higher = enhanced IRF activity
# How it was run: as §1
# [3] = system: RAW-Dual (murine macrophage reporter line); assay: viability score (confluency relative to resting cells, overnight) (fraction); higher = more viable, active = viable (0.7 or more)
# How it was run: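 RAW-Dual macrophages in 384-well plates were exposed overnight to compound at 10 μM final. Confluency was imaged with IncuCyte, and two confluency masks were generated with IncuCyte software over all imaged wells. The viability score is confluency expressed relative to resting cells. Compounds were called viable if both masks exceeded 70% of resting cells.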
# [4] = agonist: CpG ODN 1826 0.5 ug/mL
SMILES,"NF-kB reporter [1, 4]",NF-kB reporter ([1]; agonist: LPS 0.1 ug/mL),NF-kB reporter ([1]; agonist: MPLA […]),IRF reporter ([2]; agonist: 3'3'-cGAMP 10 ug/mL),IRF reporter ([2]; agonist: LPS 0.1 ug/mL),IRF reporter ([2]; agonist: MPLA […]),viability score [3]
O=C1NC(=O)C(C(CC(=O)c2ccccc2)c2ccccc2)C(=O)N1 (centres undefined),1.04 ± 0.093,0.984 ± 0.076,0.93 ± 0.035,0.942 ± 0.12,1.02 ± 0.045,0.931 ± 0.14,1 (active)
O=C(O)CCCc1ccc(N(CCCl)CCCl)cc1,1.03 ± 0.17,1.03 ± 0.084,1.11 ± 0.13,0.912 ± 0.027,1.29 ± 0.28,1.08 ± 0.12,0.994 (active)
COc1cc2c(c(OC)c1OC)-c1ccc(OC)c(=O)cc1[C@@H](NC(C)=O)CC2,2.45 ± 0.12,1.8 ± 0.14,2.47 ± 0.11,0.0843 ± 0.011,1.5 ± 0.13,1.91 ± 0.42,0.687 (inactive)
CC(=O)OC1CCC2(C)C(=CCC3C4CCC(=O)C4(C)CCC32)C1 (centres undefined),0.92 ± 0.084,0.901 ± 0.076,0.863 ± 0.092,0.969 ± 0.031,1.08 ± 0.095,1.15 ± 0.13,1 (active)
CN1C(=O)C(=Cc2nc3ccccc3c(=O)n2-c2ccccc2)c2ccccc21,1.01 ± 0.088,0.867 ± 0.097,1.65 ± 0.63,1.08 ± 0.052,1.32 ± 0.23,1.29 ± 0.24,1.05 (active)
Cc1ccc(-c2nn(-c3ccccc3)cc2C=C2C(=O)NC(=S)NC2=O)o1,1.03 ± 0.3,1.01 ± 0.11,0.898 ± 0.071,0.968 ± 0.057,1.27 ± 0.2,1.25 ± 0.13,1 (active)
COc1cc([C@@H]2c3cc4c(cc3[C@H](O)[C@H]3COC(=O)[C@H]23)OCO4)cc(OC)c1OC [Prestw-782],2.45 ± 0.14,1.61 ± 0.098,2.69 ± 0.16,0.0908 ± 0.0036,1.48 ± 0.1,1.6 ± 0.31,0.721 (active)
CC(C(O)c1ccccc1)N(C)C (centres undefined),0.96 ± 0.084,0.883 ± 0.065,0.955 ± 0.091,0.995 ± 0.031,1.26 ± 0.12,1.3 ± 0.19,1 (active)
NC(=O)CN1CC(O)CC1=O (centres undefined),1.04 ± 0.079,1.04 ± 0.051,1 ± 0.03,0.961 ± 0.081,1.02 ± 0.082,0.954 ± 0.097,0.996 (active)
COc1cc2c(cc1OC)C1C(=O)c3ccc4c(c3OC1CO2)CC(C(C)C)O4 (centres undefined),1.11 ± 0.19,1.48 ± 0.12,2.31 ± 0.18,0.857 ± 0.06,1.89 ± 0.32,2.1 ± 0.4,0.976 (active)
CCn1cc(C(=O)O)c(=O)c2c(N)c(F)c(N3CCNCC3)c(F)c21,0.952 ± 0.067,1.09 ± 0.068,0.859 ± 0.073,0.972 ± 0.033,1.47 ± 0.14,1.2 ± 0.2,0.998 (active)
OCC(O)Cc1ccc2c(c1)OCO2 (centres undefined),1.02 ± 0.096,0.831 ± 0.062,0.906 ± 0.093,0.988 ± 0.031,1.37 ± 0.19,1.53 ± 0.25,0.994 (active)
C#CCOc1ccc(C=C2C(=O)NC(=O)N(c3cc(OC)c(Cl)cc3OC)C2=O)cc1Cl,1.1 ± 0.1,1 ± 0.059,0.899 ± 0.056,0.952 ± 0.051,1.15 ± 0.12,0.887 ± 0.055,1.01 (active)
Cc1cccc(-n2c(C)nc3ccccc3c2=O)n1,0.88 ± 0.052,0.827 ± 0.1,0.949 ± 0.039,1.02 ± 0.041,1.02 ± 0.054,0.935 ± 0.19,0.998 (active)
O=C1NC(=O)C(=Cc2cccn2-c2ccc(Br)cc2)C(=O)N1,1.09 ± 0.09,0.758 ± 0.06,1.08 ± 0.04,0.876 ± 0.094,0.91 ± 0.14,0.844 ± 0.18,0.997 (active)
CN1C(=O)NC(=O)C(=Cc2ccc([N+](=O)[O-])s2)C1=O,1.12 ± 0.12,1.08 ± 0.07,1.05 ± 0.036,0.895 ± 0.098,0.925 ± 0.12,0.914 ± 0.19,1 (active)
CCCCCn1c(=O)c(C(=O)NCc2cccnc2)c(O)c2ccccc21,1.13 ± 0.086,1.25 ± 0.085,0.997 ± 0.062,1.02 ± 0.04,1.31 ± 0.087,1.34 ± 0.12,0.989 (active)
O=Cc1cn(Cc2cccc3ccccc23)c2ccccc12,0.959 ± 0.16,1.01 ± 0.11,1.16 ± 0.12,1.09 ± 0.03,1.25 ± 0.28,1.23 ± 0.25,0.989 (active)
CC(=O)C1CCC2C3CCC4CC(O)CCC4(C)C3CCC12C (centres undefined),1.17 ± 0.28,1.16 ± 0.097,1.02 ± 0.079,0.858 ± 0.034,1.2 ± 0.19,1.38 ± 0.13,0.985 (active)
CCOC(=O)c1ccccc1-c1ccc(C=C2C(=O)NC(=O)N(c3cccc(C)c3)C2=O)o1,1 ± 0.18,0.965 ± 0.11,0.881 ± 0.069,1 ± 0.029,1.2 ± 0.14,1.09 ± 0.12,0.995 (active)
COC(=O)COc1ccc(C=C2C(=O)NC(=S)N(c3cccc(Cl)c3Cl)C2=O)cc1OC,0.959 ± 0.09,1.04 ± 0.086,0.932 ± 0.063,0.909 ± 0.048,1.35 ± 0.12,1.14 ± 0.12,1.01 (active)
COc1ccc(CCNCc2ccc(OC)c(OC)c2OC)cc1OC,1.01 ± 0.11,0.876 ± 0.14,0.942 ± 0.052,0.927 ± 0.16,1.01 ± 0.044,0.997 ± 0.11,0.998 (active)
CCN(CC)CCNC(=O)C(O)(c1ccccc1)c1ccccc1,0.873 ± 0.071,0.937 ± 0.066,0.964 ± 0.038,0.968 ± 0.076,0.991 ± 0.17,0.923 ± 0.23,0.998 (active)
CN1C2CCC1CC(OC(=O)C(CO)c1ccccc1)C2 (centres undefined),1.23 ± 0.29,1.19 ± 0.083,1.14 ± 0.098,0.91 ± 0.032,1.24 ± 0.15,1.15 ± 0.16,0.986 (active)
Br.CN1C2CC(OC(=O)C(CO)c3ccccc3)CC1C1OC12 (centres undefined),1.32 ± 0.32,0.999 ± 0.051,1.01 ± 0.074,1 ± 0.034,1.19 ± 0.13,1.19 ± 0.13,0.985 (active)
N=C(N)NOCCC(N)C(=O)O (centres undefined),1.02 ± 0.076,1 ± 0.058,1.02 ± 0.03,0.979 ± 0.057,0.938 ± 0.12,0.931 ± 0.13,0.998 (active)
CC1=C(O)C(=O)C=C2C1=CC=C1C2(C)CCC2(C)C3CC(C)(C(=O)O)CCC3(C)CCC12C (centres undefined),0.062 ± 0.0049,0.048 ± 0.0035,0.0885 ± 0.0089,0.0157 ± 0.0014,0.116 ± 0.081,0.071 ± 0.039,0.381 (inactive)
